The source made the active and inactive calls.
Tests used:
Albumin (Bos taurus) = Albumin (Bos taurus) (UniProt P02769); test: compounds binding labelled BSA control protein – biochemical, small-molecule microarray, Alexa647 label, 635/667 nm fluorescence, artefact control for SMM control protein annotation, profiling panel (AID 1118); settings: BSA-A647 binding, fluorescence 635 nm, higher = more signal;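 note: score merges 667 nm emission intensity and signal-to-noise per printed compound spot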
[1] = probe aXIP binding to arrayed compounds – biochemical, NeuroSMM set, 635/667 nm fluorescence, primary screen (AID 1119); settings: small-molecule microarray, higher = more signal, called active from +8 up or from −8 down;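 note: probe is the protein aXip251-270 applied at 1 µg/mL to compound-printed slides; binding of probe to printed compounds measured as 667 nm fluorescence plus signal to noise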
[2] = probe aNOTCH3 binding on compound microarray – biochemical, small-molecule microarray, 635/667 nm fluorescence, primary screen (AID 1120); settings: higher = more signal;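 note: probe is a biotin-tagged antibody raised against NOTCH3 rather than NOTCH3 protein; score merges spot fluorescence near 667 nm with spot signal to noise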
[3] = probe aNOTCH2 binding on compound microarray – biochemical, small-molecule microarray, 635/667 nm fluorescence, primary screen (AID 1121); settings: higher = more signal;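 note: score merges feature fluorescence read at 667 nm with its signal to noise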
[4] = molecular target: Carbonic anhydrase 2 (Homo sapiens) (UniProt P00918); test: compounds binding carbonic anhydrase 2 – biochemical, small-molecule microarray, Alexa647-labelled CAII, profiling panel (AID 1122); settings: CAII-A647 binding fluorescence, higher = more signal
[5] = COS7 lysate on small-molecule microarray, probe aHis, 635 nm (AID 1123); settings: COS7 cell lysate, fluorescence, higher = more signal;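 note: z-score combines 667nm fluorescence intensity with signal-to-noise per printed compound spot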
[6] = probe aLAP1 signal on lysate-treated microarray – cell lysate, small-molecule microarray, COS7 lysate, primary screen (AID 1124); settings: probe aLAP1, fluorescence, higher = more signal;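 note: lysate comes from COS7 cells expressing LAP1 and is applied at 0.3 µg/mL; score merges spot fluorescence near 667 nm with signal-to-noise over triplicate slides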
Sam68 (KHDRBS1) = test: compounds binding KHDRBS1 protein – biochemical, small-molecule microarray, 635 nm fluorescence, primary screen (AID 1125); settings: higher = more signal;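 note: score merges 667 nm channel intensity with signal to noise over triplicate slides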
[7] = test system: Chordin-like protein 2 (CHRDL2); test: compounds binding chordin-like 2 – biochemical, small-molecule microarray, 635 nm fluorescence, primary screen (AID 1126); settings: fluorescence 635 nm, higher = more signal;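 note: printed compound slides probed with Chrdl2 protein at 4 µg/mL for 1 h at 4 C; score merges 667 nm emission intensity with signal to noise over three replicate slides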
[8] = molecular target: Concanavalin-A (Canavalia ensiformis) (UniProt P02866); test: compounds binding concanavalin A lectin – biochemical, small-molecule microarray, Alexa647 label, 635 nm, artefact control for SMM control protein annotation, primary screen (AID 1127); settings: ConA-A647 binding fluorescence, higher = more signal;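 note: z combines 667 nm emission intensity with signal-to-noise across three replicate slides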
Sequence of Concanavalin-A (Canavalia ensiformis) (P02866 whole entry, looked up): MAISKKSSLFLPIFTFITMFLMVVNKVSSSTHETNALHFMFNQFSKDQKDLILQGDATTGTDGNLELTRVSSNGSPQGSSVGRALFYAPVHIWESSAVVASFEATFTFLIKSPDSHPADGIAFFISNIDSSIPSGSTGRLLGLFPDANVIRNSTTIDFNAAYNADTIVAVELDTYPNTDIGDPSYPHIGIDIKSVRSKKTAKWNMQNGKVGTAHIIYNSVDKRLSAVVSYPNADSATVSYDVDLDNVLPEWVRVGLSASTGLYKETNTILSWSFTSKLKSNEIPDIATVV

Sequence of Albumin (Bos taurus) (P02769 whole entry, looked up): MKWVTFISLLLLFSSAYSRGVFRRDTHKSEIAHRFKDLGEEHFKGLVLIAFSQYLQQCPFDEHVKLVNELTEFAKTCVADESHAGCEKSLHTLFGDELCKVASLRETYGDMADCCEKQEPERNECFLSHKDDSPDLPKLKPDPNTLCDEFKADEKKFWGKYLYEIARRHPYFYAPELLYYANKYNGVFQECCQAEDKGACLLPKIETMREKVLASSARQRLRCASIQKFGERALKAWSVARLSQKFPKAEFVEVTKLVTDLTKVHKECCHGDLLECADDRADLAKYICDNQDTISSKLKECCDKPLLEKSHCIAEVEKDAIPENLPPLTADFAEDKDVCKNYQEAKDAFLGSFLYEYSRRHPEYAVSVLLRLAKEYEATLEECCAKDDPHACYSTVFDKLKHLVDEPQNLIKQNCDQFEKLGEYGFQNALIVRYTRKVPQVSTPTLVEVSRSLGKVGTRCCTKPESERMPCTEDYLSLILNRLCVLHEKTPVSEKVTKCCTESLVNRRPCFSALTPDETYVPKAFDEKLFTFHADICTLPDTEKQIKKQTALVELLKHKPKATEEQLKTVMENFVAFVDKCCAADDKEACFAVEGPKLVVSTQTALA

Row | SMILES | composite z-score (Albumin (Bos taurus)) | composite Z-score [1] | composite z-score [2] | composite z-score [3] | composite z-score [4] | composite z-score [5] | composite z-score [6] | composite z-score (Sam68 (KHDRBS1)) | composite z-score [7] | composite z-score [8]
1 | C=CC1c2cc(O)c(OC)cc2CCN1Cc1sc2ccccc2c1Cl (stereo not given) | 0.854 | -0.967 (inactive) | 0.177 | -0.0772 | 0.79 | 1.46 | 0.381 | 0.807 | 0.575 | 0.859
2 | CCOC(=O)C1=CC[C@@H](c2ccc([N+](=O)[O-])cc2)N(S(=O)(=O)c2ccc(C)cc2)[C@H]1c1ccccc1 | 0.845 | 0.312 (inactive) | 0.233 | -0.0297 | 0.373 | 2.21 | 0.359 | 1.28 | 0.402 | 0.842
3 | CCOc1cc(C(O)C2C=CC3C(=O)N(C)C(=O)C3N2N2CCCCC2)ccc1O (stereo not given) | 0.534 | 0.293 (inactive) | 0.135 | -0.0106 | 0.709 | 0.733 | 0.14 | 0.0667 | 0.278 | 0.852
4 | O=c1cccc(-c2ccc(C(F)(F)F)cc2)o1 | -0.309 | -0.275 (inactive) | -0.122 | -0.11 | -0.14 | -0.89 | 0.0441 | -1.03 | -0.291 | -0.0038
5 | O=C1OCC=C[C@H]2OC34C=CCN(Cn5nnc6ccccc65)C(=O)[C@H]3N(CCCCCCO)C(=O)[C@@H]4[C@@H]12 (stereo not given in full) | -1.02 | 0.648 (inactive) | -0.165 | -0.126 | 0.904 | 0.718 | 0.79 | 0.0126 | -0.743 | -1.01
6 | O=C1c2ccccc2[C@@]2(Cc3ccccc3N(C3CC3)C2=O)[C@H](c2ccc(CO)cc2)N1C1CCCCC1 | 0.804 | -0.481 (inactive) | -0.125 | -0.0804 | 0.269 | 0.154 | 0.586 | -0.728 | -0.431 | -1.02
7 | C[C@H]1C2=C3C(CC[C@H]4C(OCc5ccc(F)cc5C(F)(F)F)OC[C@](C)([C@@H]34)N(C(=O)OC(C)(C)C)C2)C(CO)C1CO (stereo not given in full) | 0.953 | 1.08 (inactive) | 0.266 | 0.0831 | 0.352 | 3.19 | 0.505 | 1.31 | -1.44 | 0.862
8 | Cc1c(NC(=O)/C(C#N)=C/C=C/c2ccc(N(C)C)cc2)c(=O)n(-c2ccccc2)n1C | 0.376 | 1.02 (inactive) | 0.308 | 0.292 | 0.456 | 2.54 | -0.154 | 1.22 | 0.568 | 1.1
9 | COCCOC(=O)N1C(=O)[C@@]2(c3cc(C#CC4=CCCCC4)ccc31)[C@H](c1ccc(O)cc1)N1[C@H](c3ccccc3)[C@H](c3ccccc3)OC(=O)[C@H]1[C@@H]2C(=O)Nc1nc2ccccc2s1 | 0.802 | -0.202 (inactive) | 0.302 | -0.121 | 0.556 | 2.78 | 0.657 | 1.32 | 0.206 | 1.12
10 | CCCCN1CC=CC23O[C@@H]4C=CCOC(=O)[C@@H]4[C@H]2C(=O)N(CCCO)[C@@H]3C1=O (stereo not given in full) | 0.335 | 0.064 (inactive) | -0.321 | -0.179 | 0.868 | 0.726 | 0.95 | 0.237 | -0.565 | -0.926
11 | C[C@]1(C(=O)NC2CC2)c2ccccc2C(=O)N(Cc2ccc(OC(F)(F)F)cc2)[C@H]1c1ccc(CO)cc1 | -0.85 | -0.0189 (inactive) | 0.0271 | 0.0049 | 0.37 | 0.209 | 0.0915 | 0.0003 | -1.14 | -0.698
12 | CCOc1cc(C(O)C2C=CC3C(=O)N(C4CCCCC4)C(=O)C3N2Nc2ccc(OC)cc2)ccc1O (stereo not given) | 0.786 | 0.764 (inactive) | 0.208 | 0.0791 | 0.441 | 2.61 | 0.717 | 1.28 | -0.0164 | 1.12
13 | O=C(O)[C@H]1C[C@H]2C(=O)N3CCC[C@H]3C(=O)N2[C@H]1c1cccc(OCCO)c1 | -0.698 | 0.223 (inactive) | -0.124 | -0.115 | 0.525 | 1.21 | -0.332 | 0.833 | 0.996 | 0.942
14 | COCCOC(=O)N1C(=O)[C@@]2(c3cc(C#CCNC(N)=O)ccc31)[C@H](C(=O)N1CCCCCCC1)[C@H]1C(=O)O[C@H](c3ccccc3)[C@H](c3ccccc3)N1[C@@H]2c1ccc(O)cc1 | 0.0763 | 0.559 (inactive) | 0.239 | -0.0714 | 0.354 | 0.654 | 0.285 | 1.11 | 0.626 | 1.03
15 | CN(C)CCCNC(=O)[C@@]1(c2ccc([N+](=O)[O-])cc2)CC(=O)N(CC23CC4CC(CC(C4)C2)C3)[C@@H]1c1ccc(CO)cc1 | 0.0561 | -0.137 (inactive) | 0.683 | 0.094 | 0.49 | 3.43 | 0.82 | 1.3 | 1.07 | 1.15
16 | C=CC[C@]1(C(=O)N(C)C)N=C(c2ccc(OCCCO)cc2)O[C@H]1c1ccccc1N=[N+]=[N-] | 1.07 | 0.298 (inactive) | 0.266 | 0.0805 | 0.489 | 2.81 | 0.55 | 1.3 | -0.811 | 0.877
17 | COCCOC(=O)N1C(=O)[C@@]2(c3cc(C#Cc4ccc(OC)cc4)ccc31)[C@H](C(=O)N1CCN(c3ncccn3)CC1)[C@H]1C(=O)O[C@H](c3ccccc3)[C@H](c3ccccc3)N1[C@@H]2c1ccccc1OCCO | -0.108 | 0.131 (inactive) | -0.122 | -0.114 | 0.331 | 1.3 | 0.107 | 0.717 | -0.0849 | 0.819
18 | C=C(/C(=C/C[C@@H](OC(=O)c1ccncc1)c1ccccc1OCCO)c1cc(C(=O)OC)ccc1OC)C(C)C | 0.359 | -0.0951 (inactive) | 0.138 | -0.0895 | 0.676 | 1.75 | 0.457 | 1.25 | 0.0435 | 0.474
19 | C=CC[C@H](OC(=O)Nc1ccc(OC)cc1)c1ccc(O)c2ccccc12 | -0.343 | -0.192 (inactive) | 0.0539 | -0.124 | 0.289 | 0.865 | -0.0938 | 1.3 | 1.18 | 1.09
20 | O=C1O[C@@H](c2ccccc2)[C@@H](c2ccccc2)N2[C@@H](c3ccc(O)cc3)[C@]3(C(=O)Nc4ccc(C#CC5=CCCCC5)cc43)[C@@H](C(=O)N3CCN(c4ncccn4)CC3)[C@H]12 | 0.475 | 0.131 (inactive) | -0.0328 | -0.111 | 0.573 | 1.72 | 0.299 | 1.29 | 0.363 | 1.11
21 | CCOC(=O)C[C@H]1[C@H](OC(=O)c2ccc(-c3ccccc3)cc2)[C@@H](NC(=O)C2CCCCC2)c2cc(OCCCO)ccc2N1C(=O)c1ccccc1 | 0.236 | -0.6 (inactive) | 0.172 | -0.152 | 0.0455 | 0.92 | 0.0846 | 0.957 | 0.372 | 0.949
22 | C=CCC(OC(C)=O)[C@@H]1[C@@H](N(Cc2cc3ccccc3o2)C(=O)c2ccc(C)cc2)c2cc(OCCCO)ccc2N1C(=O)Cc1ccc2ccccc2c1 (stereo not given in full) | 0.324 | 0.0991 (inactive) | 0.0311 | -0.0077 | -0.138 | 0.0465 | -0.057 | -0.366 | 0.208 | -1.56
23 | COCCOC(=O)N1C(=O)[C@@]2(c3ccccc31)[C@H](C(=O)N1CCN(c3ncccn3)CC1)[C@H]1C(=O)O[C@H](c3ccccc3)[C@H](c3ccccc3)N1[C@@H]2c1ccc(OCCO)cc1 | 0.329 | 2.41 (inactive) | 0.32 | -0.0029 | 0.512 | 1.36 | 0.341 | 1.12 | 0.292 | 1.13
24 | COc1ccc([Si](C)(C)[C@H]2[C@H](CCO)O[C@@]3(C(=O)N(Cc4cccc(N5CCCCC5=O)c4)c4ccccc43)[C@@H]2C)cc1 | 0.378 | 0.299 (inactive) | -0.0984 | -0.148 | 0.394 | 1.31 | 0.264 | 1.15 | 0.769 | 1.1
25 | C=CCOC(=O)[C@H]1[C@@H]2C(=O)O[C@@H](c3ccccc3)[C@@H](c3ccccc3)N2[C@@H](c2ccc(OCCOC(=O)[C@H]3C[C@H]4C(=O)N[C@@H](Cc5ccccc5)C(=O)N4[C@H]3c3ccc(O)cc3)cc2)[C@]12C(=O)Nc1ccc(I)cc12 | -0.175 | 0.341 (inactive) | 0.189 | -0.11 | 0.28 | 1.78 | 0.428 | 1.3 | 1.23 | 1.14
26 | CC[C@@H]1[C@H]2C3C(=O)N(CC)C(=O)C3CC(=O)[C@H]2[C@H](c2ccc(C)cc2)N1S(=O)(=O)c1ccc(C)cc1 (stereo not given in full) | 0.779 | -0.337 (inactive) | 0.0271 | -0.0468 | 0.512 | 1.21 | -0.357 | 1.33 | -0.49 | 0.914

Reference: PubChem BioAssay
